Screening results deposited in PubChem by The Scripps Research Institute Molecular Screening Center.
Sampled rows, rich in hits. Any-hit rate of the full collection: about 1.1%.
MsrA act: bovine MsrA enzyme activators, primary screen, biochemical, absorbance, HTS; AID 602163, 2012; purified bovine MsrA, absorbance read-out; actives 0.3% (n = 360,000); activation, % at 10.6 µM; in the data active means activation above about 7.5%
PKA-R2B activ: activators of PKA-R2B holoenzyme, primary screen, biochemical, fluorescence polarization, Cy5-IP20, human; PKA-R2B holoenzyme dissociation; R2B truncated from residue 108, S112A mutant; 0% DMSO only, 100% 113 µM cGMP; cAMP-dependent protein kinase catalytic subunit beta (Homo sapiens) + cAMP-dependent …; AID 504700, 2011; actives 0.079% (n = 340,000); activation, % at 11.4 µM;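 active means activation above a cutoff set at the mean over all compounds plus 3 SD, cut at about 18% in these data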;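 further: higher means more holoenzyme dissociation and a rise in polarization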
Target sequence (P31323 whole entry, looked up, other chains not shown, the tested form may be a part): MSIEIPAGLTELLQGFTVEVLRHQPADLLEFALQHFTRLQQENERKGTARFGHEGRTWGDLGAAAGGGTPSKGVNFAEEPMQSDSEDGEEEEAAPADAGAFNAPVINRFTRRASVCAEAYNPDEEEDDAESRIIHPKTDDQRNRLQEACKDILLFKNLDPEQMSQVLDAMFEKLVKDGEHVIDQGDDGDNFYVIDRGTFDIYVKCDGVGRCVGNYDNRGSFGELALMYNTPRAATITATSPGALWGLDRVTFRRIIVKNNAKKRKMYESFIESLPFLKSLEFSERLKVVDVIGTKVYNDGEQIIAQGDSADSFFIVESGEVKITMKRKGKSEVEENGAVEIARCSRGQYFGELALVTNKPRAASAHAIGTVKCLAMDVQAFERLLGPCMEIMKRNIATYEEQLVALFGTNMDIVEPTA
PKA-R1A activ: activators of PKA-R1A holoenzyme, primary screen, biochemical, fluorescence polarization, Cy5-IP20, bovine R1A, mouse PKAc; cAMP-dependent protein kinase type I-alpha regulatory subunit (Bos taurus) + …; PKA-R1A dissociation; scaled: DMSO 0%, 113 µM cGMP 100%; activation, % at 11.4 µM; actives 0.083% (n = 340,000);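 active means percent activation above the mean of all tested compounds plus 3 SD, cut at about 19% in these data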;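 further: higher means more PKAc released from R1A so a rise in polarization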
MsrA inh: bovine MsrA enzyme inhibitors, primary screen, biochemical, absorbance, HTS; inhibition, % at 15.5 µM; actives 0.75% (n = 360,000); Methionine sulfoxide reductase A (Bos taurus); purified bovine MsrA, absorbance read-out
MsrA conf: bovine MsrA inhibitors, retest, confirmation, biochemical, absorbance, HTS; shares compounds with MsrA inh; inhibition, % at 15.5 µM; purified bovine MsrA, absorbance read-out; actives 41% (n = 2,300);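 further: coupled to thioredoxin reductase with NADPH and selenocystamine and DMSO as substrate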
A number is an active result. Unless noted, no stated cut-off is given here; in the data, active means inhibition above about 4.5%; inactive means the rest.

Screening CN(C)c1ccc(/C=N/NC(=O)c2ccc3nc[nH]c3c2)cc1 returned MsrA act inactive, PKA-R2B activ inactive, PKA-R1A activ inactive, MsrA inh 4.9 and MsrA conf 4.9.
Screening S=C1NC2(CCCCC2)Nc2ccccc21 returned MsrA act inactive, PKA-R2B activ inactive, PKA-R1A activ inactive, MsrA inh 6.4 and MsrA conf 7.2.
`C/C(CCCO)=N/Nc1ccc([N+](=O)[O-])cc1[N+](=O)[O-]` gave MsrA act inactive, PKA-R2B activ inactive, PKA-R1A activ inactive, MsrA inh 14 and MsrA conf 7.0.
`Cc1noc(C)c1C(=O)N1CCC1(C)C(=O)NS(=O)(=O)c1ccccc1Cl` (centres undefined) gave MsrA act inactive and MsrA inh inactive.
CCCCCCCCN1C(=O)[C@@H](CC(=O)N2CCN(C(=O)c3ccco3)CC2)C[C@@]2(C(=O)OC)C1=C[C@H](C(C)(C)C)O[C@@H]2C was read as MsrA inh inactive.
For CSC(C1CCCC1)n1nnc2ccccc21 (centres undefined) the results were MsrA act inactive, PKA-R2B activ inactive, PKA-R1A activ inactive and MsrA inh inactive.
Screening Fc1cnc(N2CCOCC2)nc1N1CCc2ccccc21 returned MsrA act inactive, PKA-R2B activ inactive, PKA-R1A activ inactive, MsrA inh 8.0 and MsrA conf inactive.
Screening CN1c2ccccc2C(O)=C(C(=S)Nc2ccc(Cl)cc2)S1(=O)=O returned MsrA act inactive, PKA-R2B activ inactive, PKA-R1A activ inactive, MsrA inh 5.4 and MsrA conf 6.0.
Screening Cc1cc(S(=O)(=O)NC(=O)[C@H]2O[C@@H](n3ccc(=O)[nH]c3=O)[C@H](O)[C@@H]2O)ccc1Br returned MsrA inh inactive.
`C#CCOCCOCCOCCNc1nc(N2CCN(C(=O)[C@H]([C@@H](C)CC)n3cc([C@@H](N)CO)nn3)CC2)nc(N2CCN(C(=O)[C@H](CCCCN)n3cc([C@@H](N)CO)nn3)CC2)n1` gave MsrA act inactive, PKA-R2B activ inactive, PKA-R1A activ inactive and MsrA inh inactive.
For C[C@H](O)[C@@H]1C(=O)N2CCc3c([nH]c4c(-c5ccccc5)cccc34)[C@@H]2C[C@@H]1N(C)C(=O)OCc1ccccc1 the results were MsrA inh inactive.
Screening Cc1ccc(-c2nnc(Nc3ccc(C(=O)N(C)C)cc3)c3ccccc23)cc1S(=O)(=O)NCC1CCCO1 (centres undefined) returned MsrA act inactive, PKA-R2B activ inactive, PKA-R1A activ inactive, MsrA inh 4.7 and MsrA conf inactive.
`c1ccc(-n2cc(CNCCc3cscn3)c(-c3ccc4c(c3)OCO4)n2)cc1` gave MsrA act inactive, PKA-R2B activ inactive, PKA-R1A activ inactive, MsrA inh 6.3 and MsrA conf inactive.
`COc1ccc(S(=O)(=O)NCC2CCC(C(=O)O)CC2)cc1` (centres undefined) gave MsrA act inactive, PKA-R2B activ inactive, PKA-R1A activ inactive and MsrA inh inactive.
For COc1cc(/C=N/NC2=NS(=O)(=O)c3ccccc32)cc(OC)c1OC the results were MsrA act inactive, PKA-R2B activ inactive, PKA-R1A activ inactive, MsrA inh 5.5 and MsrA conf 4.6.
Screening O=C(N[C@H](C(=O)N1CCC[C@H]1C(=O)NCCc1ccccc1Cl)c1ccccc1)c1ccc(Cl)c(Cl)c1 returned MsrA inh inactive.
COc1ccc(S(=O)(=O)N2CCCc3nc(-c4ccc(F)cc4)ccc32)cc1 was read as MsrA inh inactive.
Screening Cc1cc(Nc2cccc(F)c2)cc(=O)n1-c1cccc(F)c1 returned MsrA inh inactive.
c1cc2c3c(cccc3c1)NC1(CCCC1)N2 was read as MsrA act inactive, PKA-R2B activ inactive, PKA-R1A activ inactive and MsrA inh inactive.
Screening BrC(=C\c1ccccc1)/C=N/Nc1nc(N2CCOCC2)nc(N2CCOCC2)n1 returned MsrA act inactive, PKA-R2B activ inactive, PKA-R1A activ inactive, MsrA inh 5.3 and MsrA conf 4.8.
For CCOC(=O)c1ccc2c(c1)n(CCCS(=O)(=O)[O-])c(/C=C/c1ccc(Cl)cc1)[n+]2CC the results were MsrA act inactive, PKA-R2B activ inactive, PKA-R1A activ inactive, MsrA inh 5.6 and MsrA conf 5.4.
For O=C(CN(C(=O)c1csnn1)c1ccc(F)c(Cl)c1)NCc1ccc2c(c1)OCO2 the results were MsrA act inactive, PKA-R2B activ inactive, PKA-R1A activ inactive and MsrA inh inactive.
O=C1C2C3C=CC(C3)C2S(=O)(=O)C2C3C=CC(C3)C12 (centres undefined) was read as MsrA act inactive, PKA-R2B activ inactive, PKA-R1A activ inactive and MsrA inh inactive.
For O=C(N/N=C\c1c[nH]c2ccccc12)c1ccc(O)cc1 the results were MsrA act inactive, PKA-R2B activ inactive, PKA-R1A activ inactive, MsrA inh 5.3 and MsrA conf inactive.
Screening CCCCOc1ccc(C2=CSC3=NCCN23)cc1[N+](=O)[O-] returned MsrA act inactive, PKA-R2B activ inactive, PKA-R1A activ inactive and MsrA inh inactive.
For O=C(COC(=O)c1ccc([N+](=O)[O-])o1)NCc1ccc(F)cc1 the results were MsrA act inactive, PKA-R2B activ inactive, PKA-R1A activ inactive and MsrA inh inactive.
Screening COC(=O)c1ccc(NC2=CC(=O)CC(C)(C)C2)cc1 returned MsrA act inactive, PKA-R2B activ inactive, PKA-R1A activ inactive, MsrA inh 4.9 and MsrA conf 5.0.
Screening CCCn1c(C)cc(/C=C(\C#N)C(=O)O)c1C returned MsrA act inactive, PKA-R2B activ inactive, PKA-R1A activ inactive, MsrA inh 6.8 and MsrA conf inactive.
Screening O=C(NCc1ccccc1)[C@@H]1CCCN1C(=O)[C@H]1CCCN1C(=O)c1ccc(F)cc1 returned MsrA inh inactive.
For CCC(C)(C)C1CCC2(CC1)NC(=O)N(CC(=O)N(C)Cc1ccc(OC(F)F)cc1)C2=O (centres undefined) the results were MsrA act inactive, PKA-R2B activ inactive, PKA-R1A activ inactive and MsrA inh inactive.
For N#Cc1c(NCCCO)nc(-c2ccco2)c2c1CCCC2 the results were MsrA act inactive, PKA-R2B activ inactive, PKA-R1A activ inactive, MsrA inh 9.5 and MsrA conf 7.6.
Screening O=C(O)c1cccc2c1-c1c(cccc1[N+](=O)[O-])C2 returned MsrA act inactive, PKA-R2B activ inactive, PKA-R1A activ inactive, MsrA inh 5.9 and MsrA conf inactive.
Screening Cc1occc1C(=O)N/N=C/C=C/c1ccccc1 returned MsrA act inactive, PKA-R2B activ inactive, PKA-R1A activ inactive, MsrA inh 5.5 and MsrA conf 5.1.
